MITF TRPM1 inh: inhibitors of MITF-driven TRPM1 promoter in melanoma cells | SK-MEL-5 TRPM1 promoter luciferase, 24 h | inhibition, % at 12.5 µM | 330,000 tested, 0.83% active;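 active = mean inhibition across replicates of 60% or more, whatever share of single replicates reaches that level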
Peg3 prom inh-1: Peg3 promoter activity inhibition; HeLa PEG-Prom luciferase reporter, luminescence, overnight; inhibition, % at 20 µM; 360,000 tested, 1.7% active; AID 588405;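 active = inhibition of at least 50% at 20 µM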
KKLEB tox: counter-screen for CF NF-kB inhibitors: cytotoxicity; KKLEB CF airway cells viability, ATPlite luminescence, overnight; active compounds read low; cells stimulated with P. aeruginosa culture filtrate; activity change (cytotoxicity), % at 5 µM; 360,000 tested, 0.36% active;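 active = corrected activity change at or below -50% at 5 µM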
ABHD5-PLIN5 inh: blocks binding of human ABHD5 to perilipin-5. Q00G26+Q8WTS1. Split G. princeps luciferase complementation, luminescence, 4 h. inhibition, % at 4 µM. 360,000 tested, 0.78% active;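 active = inhibition above the mean inhibition across every tested compound plus 3 SD, cut at about 22% in these data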;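 note: 0% = DMSO only wells and the 100% control is not disclosed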
Target sequence (Q00G26 whole entry, looked up): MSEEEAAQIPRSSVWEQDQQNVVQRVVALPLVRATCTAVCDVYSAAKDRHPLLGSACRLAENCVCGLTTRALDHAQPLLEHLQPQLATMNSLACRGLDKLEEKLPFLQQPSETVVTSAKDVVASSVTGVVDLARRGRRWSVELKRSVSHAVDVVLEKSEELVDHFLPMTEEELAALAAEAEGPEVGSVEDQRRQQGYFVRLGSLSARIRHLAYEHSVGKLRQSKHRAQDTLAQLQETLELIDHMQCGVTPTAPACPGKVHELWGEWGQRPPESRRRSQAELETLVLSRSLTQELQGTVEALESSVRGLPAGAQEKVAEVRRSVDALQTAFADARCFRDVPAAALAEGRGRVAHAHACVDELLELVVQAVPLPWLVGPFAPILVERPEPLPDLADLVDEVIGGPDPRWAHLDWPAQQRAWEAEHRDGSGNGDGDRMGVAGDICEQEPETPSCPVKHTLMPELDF
Target sequence (Q8WTS1 whole entry, looked up): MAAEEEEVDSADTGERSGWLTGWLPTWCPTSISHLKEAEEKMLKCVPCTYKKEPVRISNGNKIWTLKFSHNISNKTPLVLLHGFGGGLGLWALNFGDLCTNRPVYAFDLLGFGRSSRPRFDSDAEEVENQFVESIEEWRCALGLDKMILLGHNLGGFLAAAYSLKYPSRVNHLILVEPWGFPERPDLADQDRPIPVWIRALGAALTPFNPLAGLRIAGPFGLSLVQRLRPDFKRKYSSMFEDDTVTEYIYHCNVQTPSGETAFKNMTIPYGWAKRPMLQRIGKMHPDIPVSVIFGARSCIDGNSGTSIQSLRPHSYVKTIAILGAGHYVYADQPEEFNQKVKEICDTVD
CF NFkB block: inhibitors of cystic fibrosis induced NF-kB. KKLEB NF-kB-GFP reporter, PAF-induced, GFP fluorescence overnight. inhibition, % at 5 µM. 360,000 tested, 0.86% active. AID 588850;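 active = at least 50% inhibition at 5 µM, scaled per plate between neutral and stimulator controls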;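 note: PAF is a Pseudomonas aeruginosa culture filtrate used as stimulus; plate controls were PAF-stimulated DMSO wells for no effect and unstimulated DMSO wells for full effect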
HIF-2a block: HIF-2a inhibition | AID 624352 | 360,000 tested, 0.72% active | 786-0 RCC cells HIF-2a reporter, luciferase luminescence, overnight | inhibition, % at 18.8 µM;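 active = inhibition of the luminescence signal of 40% or more relative to plate controls, in a single-dose primary screen at 18.75 µM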
Peg3 prom inh-2: confirmation of Peg3 promoter inhibitors; shares compounds with Peg3 prom inh-1; HeLa PEG-Prom luciferase reporter, luminescence, overnight; inhibition, % at 20 µM; 1,300 tested, 84% active;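 active = at 20 µM dose, 40% or more inhibition averaged across four replicates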
The depositor's hits bear a star. Only some compounds are listed: those with a hit (about 3% of all), similar ones and a draw of the others.

Cc1ccc(-n2nc3c(=O)n(CC(=O)NCCc4cccs4)nc(C)c3c2C)cc1 was read as MITF TRPM1 inh 26, Peg3 prom inh-1 24, KKLEB tox -5, ABHD5-PLIN5 inh 8, CF NFkB block -1 and HIF-2a block 9.
`COc1cccc(/C=C2\CCC(C3CCCC3)C2=O)c1` (stereo unspecified) gave MITF TRPM1 inh -60, Peg3 prom inh-1 -185, KKLEB tox 1, ABHD5-PLIN5 inh -2, CF NFkB block 1 and HIF-2a block -227.
Screening CC(=O)Nc1sc(C)c(C)c1C(=O)OCC(=O)Nc1cccc(C)c1 returned MITF TRPM1 inh 3, Peg3 prom inh-1 90*, KKLEB tox -27, ABHD5-PLIN5 inh -7, CF NFkB block 43, HIF-2a block -6 and Peg3 prom inh-2 39.
For CCCc1nc(SCC(=O)N2CCCc3ccccc32)c2c(=O)n(C)c(=O)n(C)c2n1 the results were Peg3 prom inh-1 53*, KKLEB tox 17, ABHD5-PLIN5 inh -1, CF NFkB block 9, HIF-2a block 15 and Peg3 prom inh-2 46*.
Screening COc1ccc(-c2cc(=O)c3c(OC)c(OC)c(OC)c(OC)c3o2)cc1OC returned MITF TRPM1 inh 5, Peg3 prom inh-1 34, KKLEB tox 26, ABHD5-PLIN5 inh 2, CF NFkB block 16 and HIF-2a block -3.
`CS(=O)(=O)c1ccc(-c2sc3ccccc3c2C#CCCO)cc1` gave MITF TRPM1 inh 6, Peg3 prom inh-1 54*, KKLEB tox 3, ABHD5-PLIN5 inh -7, CF NFkB block -4, HIF-2a block -9 and Peg3 prom inh-2 60*.
For CC(Oc1ccc(Br)cc1)C(=O)N(C)CC(=O)Nc1ccc(N2CCOCC2)cc1 (stereo unspecified) the results were MITF TRPM1 inh 4, Peg3 prom inh-1 13, KKLEB tox -9, ABHD5-PLIN5 inh 10, CF NFkB block 20 and HIF-2a block 9.
CC(C)c1nc(NCc2ccccc2)c(C#N)c2c1CCCC2 was read as MITF TRPM1 inh -12, Peg3 prom inh-1 8, KKLEB tox -5, ABHD5-PLIN5 inh -3, CF NFkB block -4 and HIF-2a block 1.
CCOc1ccc(C(C)=O)cc1N1C(=O)C2C3C=CC(C3)C2C1=O (stereo unspecified) was read as MITF TRPM1 inh 5, Peg3 prom inh-1 -5, KKLEB tox 4, ABHD5-PLIN5 inh -3, CF NFkB block 12 and HIF-2a block 20.
Screening COc1ccc(Cl)cc1S(=O)(=O)NCc1nc2nc(C)cc(C)n2n1 returned MITF TRPM1 inh -4, Peg3 prom inh-1 1, KKLEB tox 3, ABHD5-PLIN5 inh -4, CF NFkB block 14 and HIF-2a block -1.
For COc1ccc(CC(N)c2csc(Nc3cccc(OC)n3)n2)cc1 (stereo unspecified) the results were Peg3 prom inh-1 70*, KKLEB tox 3, ABHD5-PLIN5 inh 3, CF NFkB block -9, HIF-2a block 23 and Peg3 prom inh-2 96*.
`CCN(CC(=O)NCc1cccs1)C(=O)c1cccc(S(=O)(=O)Nc2ccc(OC)cc2)c1` gave MITF TRPM1 inh 5, Peg3 prom inh-1 3, KKLEB tox -10, ABHD5-PLIN5 inh -3, CF NFkB block 19 and HIF-2a block 9.
`CCOC(=O)c1c2ccc(OCC(=O)NN)cc2n2ccccc12` gave MITF TRPM1 inh -7, Peg3 prom inh-1 15, KKLEB tox 7, ABHD5-PLIN5 inh 1, CF NFkB block -25 and HIF-2a block 15.
`Cc1cc(C)cc(NS(=O)(=O)c2ccc3[nH]cc(C(=O)NCc4ccco4)c(=O)c3c2)c1` gave MITF TRPM1 inh 23, Peg3 prom inh-1 55*, KKLEB tox 0, ABHD5-PLIN5 inh 16, CF NFkB block -10, HIF-2a block 24 and Peg3 prom inh-2 71*.
For Cc1sc2nc(C(C)C)nc(SCC(=O)NCc3ccco3)c2c1C the results were MITF TRPM1 inh 11, Peg3 prom inh-1 59*, KKLEB tox -10, ABHD5-PLIN5 inh 9, CF NFkB block -6, HIF-2a block 21 and Peg3 prom inh-2 32.
For COc1ccc(C(O)(CC(C)C)C(CN2CCOCC2)c2ccccc2)cc1 (stereo unspecified) the results were MITF TRPM1 inh 3, Peg3 prom inh-1 71*, KKLEB tox 5, ABHD5-PLIN5 inh 1, CF NFkB block 6, HIF-2a block -2 and Peg3 prom inh-2 73*.
For Cc1cc(C)c(OCC(=O)NCC2COc3ccccc3O2)c(C)c1 (stereo unspecified) the results were MITF TRPM1 inh 11, Peg3 prom inh-1 21, KKLEB tox 8, ABHD5-PLIN5 inh -5, CF NFkB block -16 and HIF-2a block 16.
`NC1=C(Br)C(=O)c2ncccc2C1=O` gave MITF TRPM1 inh 94*, Peg3 prom inh-1 102*, KKLEB tox -64*, ABHD5-PLIN5 inh -20, CF NFkB block 79*, HIF-2a block 83* and Peg3 prom inh-2 99*.
O=C(c1cccc(N2CCCC2=O)c1)N1CCN(c2cccc(Cl)c2)CC1 was read as MITF TRPM1 inh 11, Peg3 prom inh-1 13, KKLEB tox -8, ABHD5-PLIN5 inh 6, CF NFkB block 13 and HIF-2a block 8.
For O=C(CSc1ccccc1)Nc1ccc(-c2nc3ccccc3[nH]2)cc1 the results were MITF TRPM1 inh -44, Peg3 prom inh-1 -196, KKLEB tox -12, ABHD5-PLIN5 inh -3, CF NFkB block 7 and HIF-2a block -125.
Oc1c(I)cc(Cl)c2cccnc12 was read as MITF TRPM1 inh 19, Peg3 prom inh-1 55*, KKLEB tox -11, ABHD5-PLIN5 inh 7, CF NFkB block 7, HIF-2a block 13 and Peg3 prom inh-2 68*.
`COc1ccc2nc(NC(=O)c3ccccc3O)sc2c1` gave MITF TRPM1 inh -93, Peg3 prom inh-1 -218, KKLEB tox -28, ABHD5-PLIN5 inh 4, CF NFkB block 2 and HIF-2a block -296.
COc1ccc(C2=NS(=O)(=O)N(C)C(C(=O)N3CCOCC3)=C2)cc1OC was read as MITF TRPM1 inh -7, Peg3 prom inh-1 9, KKLEB tox 3, ABHD5-PLIN5 inh 1, CF NFkB block -34 and HIF-2a block 3.
`O=C(COC(=O)c1cc(-c2cccs2)nc2ccccc12)NCc1ccco1` gave MITF TRPM1 inh 2, Peg3 prom inh-1 2, KKLEB tox 2, ABHD5-PLIN5 inh 17, CF NFkB block -40 and HIF-2a block 5.
O=C(c1cc(-c2cccs2)nn1-c1ccccc1)N1CCN(S(=O)(=O)c2ccccc2)CC1 was read as MITF TRPM1 inh 6, Peg3 prom inh-1 57*, KKLEB tox -20, ABHD5-PLIN5 inh 1, CF NFkB block 21, HIF-2a block 6 and Peg3 prom inh-2 57*.

High-throughput results deposited in PubChem by several laboratories.
